Screening data as filed in PubChem BioAssay.
TDP1 cell CPT: growth inhibition of DT40 Tdp1-/-;hTDP1 cells with camptothecin (screen for TDP1 inhibitors); chicken DT40 Tdp1-/-;hTDP1 cells + 20 nM CPT, ATP luminescence, 48 h; Potency, µM (top dose mostly 46.2 µM), for the others: at the highest dose activity change, negative = growth inhibition, actives largely listed as inhibitors; 420,000 compounds, 12% hits; AID 686979; also: potency is read from the fitted curve at half-maximal effect; nearly all actives have a fitted effect of over 55% in size
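Chicken DT40 Tdp1-/- cells stably complemented with human TDP1 were seeded at 400 cells/well in medium containing 20 nM camptothecin, exposed to pin-transferred compounds, and grown at 37 °C for at least 48 hr. Viability was read as ATP luminescence.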
HT1080 IDH1KD tx: HT-1080 IDH1 knockdown cell toxicity (counter line); HT-1080 IDH1 knockdown viability, ATP luminescence, 48 h; Potency, µM (doses to about 46.1 µM), for inactives: top-dose activity, negative = toxicity, hits mostly cytotoxic; 360,000 compounds, 2% hits; AID 686971;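 also: potency is read from the fitted curve at half-maximal effect; 0% = DMSO wells and -100% = cell-free medium wells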
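% activity derives from luminescence (CellTiter-Glo), normalised to DMSO and no-cell wells. HT-1080-IDH1KD cells, 750/well, had 48 h compound exposure at 37 °C.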
HT1080-NT tox: kills 2HG-producing HT-1080-NT fibrosarcoma cells; 360,000 compounds, 1.6% hits; Potency, µM (series often up to 46.1 µM), for the others: at the highest dose activity, negative = less viability, actives largely listed as cytotoxic; HT-1080-NT fibrosarcoma viability, CellTiter-Glo ATP luminescence, 48 h;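 also: NT is the 2HG producing partner of a matched IDH1 knockdown line; potency is read from the fitted curve at half-maximal effect; 0% = DMSO-treated cells and -100% = media-only wells without cells; nearly all actives have a fitted effect of over 55% in size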
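750 cells/well, RPMI + 5% FBS; 2 h settle, compound pin-transfer, 48 h at 37 degrees C. CellTiter-Glo 10 min RT, luminescence. Normalized to DMSO and media-only wells.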
TDP1 cell noCPT: qHTS for Inhibitors of human tyrosyl-DNA phosphodiesterase 1 (TDP1): qHTS in cells in absence of CPT. Potency, µM (titrated, usually from 46.2 µM), for inactives: at the top dose activity change, negative = growth inhibition, hits mostly inhibitors. DT40 Tdp1-/- hTDP1 cells, no CPT, ATP luminescence, 48 h. 420,000 compounds, 15% hits; also: potency is read from the fitted curve at half-maximal effect; nearly all actives have a fitted effect of over 55% in size
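Readout: luminescence from CellTiter-Glo after 30 min in the dark at RT. Cells: DT40 Tdp1-/- with stable hTDP1, 400/well. Exposure: compounds alone, ≥48 hr, 37 °C.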
IL1B secr inh: inhibitors of inflammasome signaling (IL-1 beta secretion) | THP-1 LPS/ATP IL-1B secretion, AlphaLISA, 16 h; stronger effect = lower value | activity change, % at 57.5 µM | 360,000 compounds, 4.7% hits | AID 743279; in the data active = activity change below about -50%; inconclusive = mostly about -30% to -49%
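THP-1 cells pretreated 1 hr with compounds (up to 57.5 uM final), then stimulated with LPS (250 ng/mL final) plus ATP (1.25 mM final); secreted IL-1B measured by AlphaLISA after 16 hr, decreased signal indicating inhibition.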
ALOX12 inh: inhibitors of human 12S-lipoxygenase ALOX12; 580,000 compounds, 1.1% hits; P18054; purified 12hLO, xylenol orange hydroperoxide absorbance; Potency, µM (doses to about 108 µM), inactives show at the top dose activity change, negative = inhibition, usual class: inhibitors; also: potency is read from the fitted curve at half-maximal effect
Target sequence (P18054 whole entry, looked up): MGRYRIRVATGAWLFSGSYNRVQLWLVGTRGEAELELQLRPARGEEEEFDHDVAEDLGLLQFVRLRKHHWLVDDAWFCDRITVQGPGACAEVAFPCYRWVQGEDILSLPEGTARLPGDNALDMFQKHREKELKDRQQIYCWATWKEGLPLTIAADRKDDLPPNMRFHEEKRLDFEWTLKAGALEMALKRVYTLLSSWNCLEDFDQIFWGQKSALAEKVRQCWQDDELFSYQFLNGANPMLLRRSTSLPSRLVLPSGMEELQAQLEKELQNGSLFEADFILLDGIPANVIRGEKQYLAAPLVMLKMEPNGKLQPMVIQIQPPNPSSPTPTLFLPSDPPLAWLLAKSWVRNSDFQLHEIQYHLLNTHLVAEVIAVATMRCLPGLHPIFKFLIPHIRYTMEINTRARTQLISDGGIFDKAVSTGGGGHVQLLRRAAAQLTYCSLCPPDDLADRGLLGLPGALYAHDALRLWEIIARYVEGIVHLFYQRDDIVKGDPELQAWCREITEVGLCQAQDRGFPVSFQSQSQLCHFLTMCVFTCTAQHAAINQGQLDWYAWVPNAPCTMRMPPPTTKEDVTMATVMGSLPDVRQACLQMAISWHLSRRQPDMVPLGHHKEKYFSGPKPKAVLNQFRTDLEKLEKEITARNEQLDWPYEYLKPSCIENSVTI
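Purified human 12hLO (150 nM final) in 25 mM Hepes, 0.01% Triton X-100, pH 7.0 was preincubated 15 min at room temperature with compound. Then 40 uM arachidonic acid was added, 30 min. Hydroperoxide was read by Fe-XO absorbance ratio 573/405 nm.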
The depositor's hits bear a star; i = inactive; u = inconclusive; x = no result shown; [ ] = remark or other dose. This is one part of a sample in which hits are shown more often than they occur. Unless noted, calls follow the shape of the dose curve; as a rule, active = well fitted curve in the direction sought with a large enough effect; inconclusive = small, poorly fitted or top-dose-only effect, or another doubt; inactive = no such curve, though single readings can be large; an effect the other way counts as inactive or inconclusive. Unless noted, % is scaled to controls: 0 for no effect and ±100 for the full control effect.

SMILES	TDP1 cell CPT	HT1080 IDH1KD tx	HT1080-NT tox	TDP1 cell noCPT	IL1B secr inh	ALOX12 inh
COc1cc(C(C)=O)ccc1OCc1ccc(C#N)cc1F	x	x	x	x	x	-0.3%
CCCOc1ccc(C(CC(=O)c2ccc(C)cc2)S(=O)(=O)c2ccc(C)cc2)cc1 (stereo not drawn)	x	x	x	x	x	2.4%
Cc1ccc2oc(-c3ccc(NC(=O)c4cccnc4)cc3)nc2c1	u	-1.0%	-4.3%	20.6µM*	-8.6	124.5%
CCOc1ccc(/C=C/C(=O)Nc2cccc3cccnc23)cc1OCC	x	x	x	x	x	28.6%
CCCc1nnc2sc(-c3ccc(CNC(=O)c4ccccc4Br)cc3)nn12	x	x	x	x	x	-7.5%
Cc1nn(-c2ccccc2)c(N2CCCC2)c1/C=N/n1cnc2scc(-c3ccccc3)c2c1=O	10µM*	1.5%	0.9%	12.6µM*	36.9	416.1%
O=C(Nc1ccc(C(=O)O)cc1)/C(=C\c1ccccc1)NC(=O)c1ccccc1	2.6%	11.5%	-0.4%	-5.5%	0.0	u
COC1CCOC2(CCN(C(=O)COc3ccc(C)cc3)CC2)C1 (stereo not drawn)	x	x	x	x	x	26.6%
Cc1cc(Cl)cc(C)c1OCC(=O)NCCc1nnc2ccccn12	x	x	x	x	x	24.1%
Cc1ccc(Cl)cc1N1CCN(C(=O)C2CCC(=O)N(C3CCCCCC3)C2)CC1 (stereo not drawn)	6.51µM*	u	-8.4%	2.91µM*	29.8	121.4%
CCN(CC)S(=O)(=O)c1ccc(N2CCOCC2)c(NC(=O)CNCCc2ccccc2)c1	18.4µM*	-0.9%	-1.0%	18.4µM*	-5.1	u
Cc1ccccc1-c1nc(CSc2nc(C)c(C)c(=O)[nH]2)c(C)o1	x	x	x	x	x	10.7%
C[C@H]1CN([C@@H](C)CO)S(=O)(=O)c2ccc(Br)cc2O[C@H]1CN(C)C(=O)c1ccccc1F	x	x	x	x	x	-4.8%
CN1CCN(c2ccc(CNS(=O)(=O)c3ccc(Cl)cc3)cc2)CC1	u	20.4%	10.3%	11.6µM*	-2.0	i
COc1ccc(OC)c(NC(=O)c2cc3c(cc2Cl)N2CCCCCC2=NS3(=O)=O)c1	u	-1.0%	-0.6%	16.4µM*	14.6	u
CCOc1ccccc1NC(=O)CN(c1ccc(OC)c(OC)c1)S(=O)(=O)c1ccc(C)cc1	u	-7.2%	-7.0%	u	-7.0	-9.8%
Cc1cccc(NC(=S)NC(C)C(c2ccccc2)N2CCN(C)CC2)c1C (stereo not drawn)	u	-11.1%	-7.6%	25.9µM*	-50.5*	0.0%
CC(C)(C)NC(=O)C[C@H]1C[C@H](C(=O)N2CCCCC2)[C@@]2(CCc3ccccc3)c3[nH]c4ccc(Cl)cc4c3CCN2C1=O	u	2.1%	7.8%	u	-3.9	16.0%
CCN1C(Nc2ccccc2)=NC[C@@H]1CC(C)C	0.9%	-9.5%	-8.0%	9.7%	10.7	12.4%
Cc1nc(-c2ccc(F)cc2)n(Cc2cccc(C#N)c2)c(=O)c1CCO	x	x	x	x	x	7.8%
COc1ccc(/C(C)=N/NC(=S)Nc2cc(C)ccc2C)cc1	23.1µM*	-6.0%	-10.2%	23.1µM*	13.4	44.7µM*
COc1cccc(CC2(CO)CCCN(Cc3ccc(C)s3)C2)c1 (stereo not drawn)	-17.8%	-14.3%	1.8%	u	-6.2	-25.4%
COc1ccc(NC(=O)Cn2cnc3ccc(S(=O)(=O)N4CCC(C)CC4)cc3c2=O)cc1OC	25.9µM*	x	x	u	x	-27.7%
CCOc1ccc(S(=O)(=O)NCc2ccccc2Cl)cc1C(N)=O	u	-8.6%	2.0%	u	-58.4*	12.5%
COc1cc2ccnc(C=O)c2cc1OC	4.61µM*	u	-19.1%	2.59µM*	-5.8	x
SMILES	TDP1 cell CPT	HT1080 IDH1KD tx	HT1080-NT tox	TDP1 cell noCPT	IL1B secr inh	ALOX12 inh
Cc1ccc(-n2cc(CNCCc3cscn3)c(-c3ccc(F)cc3)n2)cc1	u	20.6µM*	20.6µM*	23.1µM*	-94.2*	u
COc1ccccc1N(C)S(=O)(=O)c1ccc(C(=O)NC(C)(C)C)cc1	-23.1%	1.0%	10.2%	-5.7%	4.0	0.0%
CN(C)CCCn1c2c(c(SCC(=O)Nc3cccc4ccccc34)nc1=O)CCCC2	-6.0%	-6.3%	-4.5%	-16.2%	-97.4*	1.0%
CCOC(=O)C1=C(C)N=C2SCCC(=O)N2[C@@H]1c1cccs1	10.9%	-9.4%	6.4%	-23.4%	14.6	86.7%
c1ccc2cc(OCCCn3ccnc3)ccc2c1	20.6%	-1.9%	-1.3%	u	u	-7.5%
CNC(=O)c1[nH]nc2c1CCc1cc(OC)ccc1-2	u	-1.6%	21.1%	u	u	11.1%
Cc1cccc(C)c1NC(=O)CN1CCN(C/C=C/c2ccccc2)CC1	u	1.3%	5.3%	u	3.6	3.4%
CCn1cc(C2=NC(C)CO2)c2ccccc21 (stereo not drawn)	u	10µM*	11.2µM*	-27.1%	-2.9	9.1%
C/C(=N\NC(=O)c1ccccc1O)c1ccc(Br)s1	14.6µM*	14.6µM*	u	u	-9.6	-3.4%
Nc1ncccc1CN1CC[C@@H]2OCC(=O)N(Cc3ccccc3)[C@H]2CC1	x	x	x	x	x	-3.2%[176 µM]
CC1CCN(C(=S)NC(=O)c2ccc(C(C)(C)C)cc2)CC1	23.1µM*	1.0%	-1.0%	u	0.4	31.6µM*
O=C(NCc1ccccn1)c1ccc2c(c1)n(Cc1cccc(F)c1)c(=O)c1ccnn12	x	x	x	x	x	92.7%
CC(=O)ON1C(C)(C)CC(OC(=O)c2ccccc2)CC1(C)C	20.6µM*	-2.1%	1.2%	-26.8%	15.5	0.0%
O=C(COc1ccccc1F)Nc1ccc2nc(SCc3ccccc3)sc2c1	-26.4%	x	x	-19.6%	x	-14.0%
CCOC(=O)c1c(C)n(S(=O)(=O)c2ccc(C)cc2)c2ccc(NS(=O)(=O)c3ccc(C)cc3)cc12	18.4µM*	x	x	20.6µM*	x	u
CC(=O)c1sc(NC(C)C)c(C#N)c1N	x	x	x	x	x	17.8µM*
COc1ccc(NC(=O)c2cc(-c3ccncc3)nc3ccccc23)c(OC)c1	u	u	u	u	-19.6	-5.8%
COc1ccccc1C(=O)N1CCC(CC(=O)NC2CC2)C1 (stereo not drawn)	x	x	x	x	x	4.4%
CCn1c(=O)c2sccc2n2c(CCCC(=O)N3CCN(c4cc(C)ccc4C)CC3)nnc12	6.51µM*	x	x	6.51µM*	x	0.0%
CC(O)c1cc2n(n1)CCN(Cc1cc(=O)n3nc(C4CC4)sc3n1)C2 (stereo not drawn)	x	x	x	x	x	15.4%
